Some of the results follow. A number with no mark means an inactive call.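 The calls were made as follows: active = mean inhibition over triplicates above a set limit taken from the primary EBNA-1 screen (cut at about 37% in these data); inactive = the rest.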

The target of this experiment is Lytic switch protein BZLF1 (Epstein-Barr virus (strain B95-8)) (UniProt P03206). The experiment in a line: EBV Zta DNA binding inhibitors, counter-screen for EBNA-1 inhibitor project, biochemical, fluorescence polarization, triplicate (AID 2328).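 Also: purified full length Zta protein with Cy5 labeled ZRE DNA probe; 0% = Zta with DMSO and 100% = wells lacking Zta protein; inhibitors lower polarization by freeing the labeled DNA probe.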 Particulars: Zta-ZRE DNA binding, Cy5 fluorescence polarization; at 11.1 µM; active compounds read high.
Chain of Lytic switch protein BZLF1 (Epstein-Barr virus (strain B95-8)) (P03206 whole entry, looked up): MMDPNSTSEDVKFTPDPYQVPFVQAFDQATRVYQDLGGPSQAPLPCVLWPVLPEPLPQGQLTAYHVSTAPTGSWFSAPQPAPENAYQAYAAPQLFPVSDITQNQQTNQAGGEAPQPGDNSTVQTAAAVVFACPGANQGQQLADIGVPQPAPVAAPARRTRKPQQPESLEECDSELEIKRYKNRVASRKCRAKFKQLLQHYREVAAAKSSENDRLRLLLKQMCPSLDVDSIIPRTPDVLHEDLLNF
For `O=C(COc1ccc(/C=N/NC(=O)c2ccc(O)cc2)cc1)Nc1ccc([N+](=O)[O-])cc1`, the inhibition was 31.8%.

On to `Nc1ccc(S(=O)(=O)Nc2nccc(/C=C/c3ccc(Br)s3)n2)cc1`, for which the inhibition is -3.48%.

As for `N#Cc1nc(N)nc(N(c2ccccc2)c2ccccc2)n1`, the inhibition is -3.66%.

In the case of `COc1ccc(-c2ccc(Nc3ccc(S(=O)(=O)N4CCCC4)cc3)nn2)cc1OC`, the inhibition is -8.43%.

Turning to `O=C(Nc1ccc2ccccc2c1)Nc1ccc2snnc2c1`, the inhibition was 1.17%.

Turning to `COc1ccc(C(=O)Nc2cccc(NC(=O)c3ccc(OC)cc3OC)n2)c(OC)c1`, the inhibition was 7.79%.

Consider `COC(=O)C1=CN(Cc2ccc(OC)cc2)C=C(C(=O)OC)C1c1ccc(O)c(OC)c1`, for which the inhibition was -0.26%.

In the case of `C/C(=N\N=C(N)N)c1ccc(Cl)cc1`, the inhibition was 1.14%.

For the compound `CCc1nccn1S(=O)(=O)c1cccc([N+](=O)[O-])c1`, the inhibition was 0.63%.

As for `CC(=O)Nc1ccc(S(=O)(=O)NCC(=O)OCc2cc(=O)oc3ccc4ccccc4c23)cc1`, the inhibition is 7.35%.

Take `N#Cc1ccc(N2Cc3ccccc3/C2=N/C(=O)Nc2ccc(Cl)cc2)cc1`: the inhibition is -9.43%.

With `COc1ccc(CCNC(=S)N2CCN(S(=O)(=O)c3ccc(F)cc3)CC2)cc1`, the inhibition was -0.49%.

Turning to `COc1ccc(NC(=O)NCc2ccc3c(c2)OCO3)c(OC)c1`, the inhibition was -15.6%.

On to `CC(=O)c1c(C)[nH]c(C(=O)OCC(=O)Nc2sc3c(c2C#N)CCCC3)c1C`, for which the inhibition is 5.6%.

Take `Nc1nnc(SCC(=O)Nc2ccc3nc(SCC(=O)Nc4ccccc4)sc3c2)s1`: the inhibition was 8.16%.

For the compound `CCOc1cccc(SCc2noc(C(=O)NC(C)C)c2C(=O)O)c1`, the inhibition is 2.79%.

Turning to `CCOc1ccc(NC(=O)c2ccc(NC(=O)COC(=O)c3ccc(NC(=O)CC#N)cc3)cc2)cc1`, the inhibition was 6.56%.

For `COc1ccc(-c2nonc2NC(=O)c2oc3ccc(F)cc3c2C)cc1OC`, the inhibition is -0.1%.

`O=C(Nc1cccc(NC(=O)c2ccc(Br)cc2)c1)c1ccccc1`: the inhibition is 4.83%.

In the case of `Cc1cccc(N(CC(=O)Nc2ccc(-c3nc4ccc(C)cc4s3)cc2)S(C)(=O)=O)c1`, the inhibition was 13.4%.

Consider `Cc1cccc(NC(=O)Cn2c(=O)n(Cc3ccccc3)c(=O)c3c(C)c(C)sc32)c1`, for which the inhibition is -8.61%.

Regarding `Cc1ccc(-c2nn(-c3ccccc3)cc2/C=C2\SC(=S)N(CCCCCC(=O)O)C2=O)o1`, the inhibition was 5.22%.

Take `CCOc1ccc(OCC)c(NC(=O)C(NS(=O)(=O)c2ccc3c(c2)oc(=O)n3C)C(C)C)c1` (stereo unspecified): the inhibition was 22.3%.

Regarding `COC(=O)CSc1nc(C)c2ccc(OC)cc2n1`, the inhibition was -0.69%.

Take `Cc1[nH]n(C(N)=S)c(=O)c1N=Nc1ccc(Cl)cc1Cl`: the inhibition is -7.48%.

Take `Cc1ccc(O)c(/C=N/NC(=O)COc2ccc3c(C)cc(=O)oc3c2)c1`: the inhibition was -17%.

As to `CCC(=O)Nc1ccc(C(=O)Nc2ccc3c(c2)C(=O)N(CC2CCCO2)C3=O)cc1` (stereo unspecified), the inhibition was -3.33%.

With `Cc1ccc(C(=O)NNC(=O)c2cc3cc4ccccc4nc3s2)cc1`, the inhibition is 7.01%.

For the compound `CCOC(=O)c1ccc(NC(=O)C2CC(=O)Nc3nc4ccccc4n32)cc1` (stereo unspecified), the inhibition was -17.7%.

Take `COc1ccc(C)cc1NC(=O)NCc1ccccn1`: the inhibition is -2.35%.

As to `O=C(CCCn1c(SCC(=O)c2ccc(F)cc2)nc2ccccc2c1=O)NCc1ccco1`, the inhibition is 10.2%.

Turning to `CCOc1[nH]n(-c2ccc(Cl)cc2)c(=O)c1C=Nc1ccc(O)cc1`, the inhibition is 6.97%.

On to `COc1ccc(C(=O)CSc2nnc(NC(=O)C3CC(=O)N(c4cccc(OC)c4)C3)s2)cc1` (stereo unspecified), for which the inhibition was -0.54%.

On to `CCOc1ccc(C(=O)NC(=S)Nc2ccc(NC(=O)C(C)C)cc2)cc1[N+](=O)[O-]`, for which the inhibition was -3.36%.

Regarding `CCOc1cccc(NC(=O)Cn2nc(-c3ccc4c(c3)OCCO4)ccc2=O)c1`, the inhibition is -0.94%.

`COc1ccc(CNc2nc3c(c(=O)[nH]c(=O)n3C)n2Cc2ccccc2)cc1`: the inhibition was -15.5%.

Source of the values: PubChem BioAssay AID2328 (The Scripps Research Institute Molecular Screening Center, 2010).
